Experimental data published in PubChem BioAssay AID463173 (ICCB-Longwood Screening Facility, Harvard Medical School, 2010).
Out of some 52,000 compounds screened, about 4,300 (8.3%) were called active. The sample as a whole holds a higher share of actives than the screen did. Unmarked numbers belong to inactive results. No stated cut-off is given here; in the data, active means survival mostly below about 52% (no sharp cut-off); inactive means mostly above about 56%.

System: DeltatarO mutant
Test: S. aureus survival, RN4220 and DeltatarO strains – OD600, teichoic acid synthesis inhibitors, primary screen (AID 463173)
Settings: S. aureus RN4220 wild type/DeltatarO growth, OD600, 18 h, hits give low values, screened at 18.75 µg/mL (by protocol)

Point of comparison: O=C(Cn1c(=O)c2ccccc2n(CC(=O)Nc2ccc(F)cc2F)c1=O)NCCc1ccccc1, survival 81%. Against it:
- CN(C)CCNC(=O)Cn1c(=O)c2cccn2c2ccc(F)cc21 — higher, 103%
- CCOC(=O)c1ccc(N2C(=O)c3n[nH]c(-c4ccco4)c3C2c2ccc(OC)cc2OC)cc1 (configuration not stated) — higher, 89%
- CCOc1ccc(C(=O)OCc2cc(=O)n3nc(C4CC4)sc3n2)cc1 — lower, 80%
- CC(C)N(C)NC(=S)Nc1ccccc1 — lower, 77%
- CCN(CC)C(=O)Cn1c(=O)n(CCCCCC(=O)Nc2ccccc2)c(=O)c2sccc21 — higher, 82%
- COc1ccc(-c2cc3nccc(C4CCN(C(=O)OC(C)(C)C)CC4)n3n2)cc1 — higher, 102%
- CCOC(=O)c1c(NC(=O)c2cc(CC)on2)sc(C)c1C — higher, 144%
- CCOC(=O)c1c(NC(=O)c2cc(C(C)C)on2)sc(C)c1C — lower, 49%
- Cc1nn(C)c2c1c(C(F)(F)F)cc(=O)n2CC(=O)NCCC(C)C — higher, 95%
- O=C(NCCc1ccccc1)c1cc(Sc2ccc(F)cc2F)nc2ccccc12 — higher, 98%
- COc1ccc(C2CC(=O)Nc3cc4c(cc32)OCO4)c(OC)c1 (configuration not stated) — lower, 80%
- COc1ccc(N(Cc2cc3cccc(C)c3[nH]c2=O)C(=O)c2cccc(Cl)c2)cc1 — lower, 67%
- Cc1cccc(OCCCC(=O)Nc2sc3c(c2C(N)=O)CCC(C)C3)c1 (configuration not stated) — lower, 73%
- COC(=O)c1c(NC(=O)CS(=O)(=O)c2ccc(C)cc2)sc2c1CCCCC2 — lower, 76%
- CCOC(=O)c1c(NC(=O)CS(=O)(=O)c2ccc(C)cc2)sc2c1CCCCC2 — lower, 66%
- COC(=O)c1c(NC(=O)COc2ccc(C)cc2Br)sc2c1CCCC2 — lower, 61%
- COC(=O)c1c(NC(=O)Cc2coc3ccc(C)cc23)sc2c1CCC2 — lower, 59%
- CC1CCc2c(sc(NC(=O)CCCOc3ccc(C(C)(C)C)cc3)c2C(N)=O)C1 (configuration not stated) — lower, 60%
- CCOC(=O)c1c(NC(=O)COc2ccc(C)cc2C(C)(C)C)sc2c1CCC(C)C2 (configuration not stated) — lower, 55%
- COC(=O)c1c(NC(=O)c2ccc(C(C)(C)C)cc2)sc2c1CCC(C)C2 (configuration not stated) — higher, 85%
- O=c1c(S(=O)(=O)c2cccc(Cl)c2)cn(Cc2ccccc2)c2cc(N3CCCCC3)c(F)cc12 — higher, 89%
- O=c1oc2cc(O)ccc2cc1-c1nc(-c2ccc(Cl)c(Cl)c2)cs1 — higher, 101%
- COc1cc(NC(=O)Nc2cccc(-c3noc(C)n3)c2)cc(OC)c1OC — higher, 128%
- CC(C)Cn1c(SCC(N)=O)nc2ccccc2c1=O — higher, 97%
- O=C(CN1C(=O)c2cccc3cccc1c23)N1CCCC1 — higher, 85%
- Cc1ccc(Cl)cc1NC(=O)Cn1c(=O)n(C(C)C)c(=O)c2oc3ccccc3c21 — lower, 51%
- Cc1ccc(Cl)cc1N1CCN(C(=O)C2CCCN(S(=O)(=O)c3ccc(Br)s3)C2)CC1 (configuration not stated) — higher, 113%
- COc1ccccc1N(CC(=O)NC1CCCCC1)C(=O)c1csnn1 — higher, 96%
- O=C(NCc1cccc(F)c1)c1ccc(CS(=O)c2ccccc2Cl)o1 (configuration not stated) — lower, 68%
- COC(=O)c1c(NC(=O)COc2ccc(Cl)cc2C)sc2c1CCCCC2 — lower, 68%
- Cc1ccccc1OCC(=O)Nc1sc2c(c1C(=O)OC(C)C)CCCC2 — lower, 77%
- CC1CCc2c(sc(NC(=O)CCCOc3ccccc3)c2C(N)=O)C1 (configuration not stated) — lower, 78%
- COc1ccc(NC(=O)c2c(NC(=O)COc3ccccc3)sc3c2CCC(C)C3)cc1 (configuration not stated) — higher, 120%
- CCOc1ccc(/C=C/C(=O)Nc2sc3c(c2C(=O)OC)CCC3)cc1 — lower, 75%
- Cc1ccc(OCCCC(=O)Nc2sc3c(c2C(N)=O)CCCC3)cc1 — lower, 53%
- CCS(=O)(=O)Nc1ccc2[nH]c(=O)[nH]c2c1 — higher, 88%
- CCc1ccc(NC(=O)CNC(=O)Cn2c(C)cc3ccccc3c2=O)cc1 — higher, 114%
- CCN(C(=O)C1CCN(S(=O)(=O)c2c(C)noc2/C=C/c2ccc(C)cc2)CC1)c1cccc(C)c1 — higher, 84%
- CCOc1ccc(CCNC(=O)C2CC(=O)N(CCc3ccc(OC)c(OC)c3)C2)cc1OCC (configuration not stated) — higher, 91%
- COc1ccc(OC)c(C2CC(=O)c3c([nH]c(C(=O)OC4CCC(C)CC4)c3C)C2)c1 (configuration not stated) — the same, 81%
- COc1ccc(-c2noc(-c3ccc(N4CCCC4)c([N+](=O)[O-])c3)n2)cc1 — higher, 108%
- COc1ccc(-c2noc(-c3ccc(N4CCN(c5ccc(OC)cc5)CC4)c([N+](=O)[O-])c3)n2)cc1 — lower, 47%
- COc1ccc(-c2noc(-c3ccc(N4CCN(C)CC4)c([N+](=O)[O-])c3)n2)cc1OC — lower, 50%
- COc1ccc(-c2noc(-c3ccc(N4CCOCC4)c([N+](=O)[O-])c3)n2)cc1 — lower, 46%
- CC1=C(C(=O)Nc2ccccc2C)C(c2cccnc2)n2nc(SCc3ccccc3F)nc2N1 (configuration not stated) — lower, 60%
- Cc1nc2nncn2c(N2CCN(c3ccccc3)CC2)c1C — higher, 83%

With CCOC(=O)c1c(NC(=O)c2cc(C)on2)sc(C)c1C the survival was 47% (active).
For COC(=O)c1c(NC(=O)CCCOc2ccc(C(C)(C)C)cc2)sc2c1CCC(C)C2 (configuration not stated), the survival was 28% (active).
With COC(=O)c1c(NC(=O)CS(=O)(=O)c2ccc(C)cc2)sc2c1CCCC2 the survival was -4% (active).
In the case of COC(=O)c1c(NC(=O)CCCOc2cccc(C)c2)sc2c1CCC2, the survival is reported as 15% (active).
For COC(=O)c1c(NC(=O)CCCOc2cccc(C)c2)sc2c1CCC(C)C2 (configuration not stated), the survival was 10% (active).
For COC(=O)c1c(NC(=O)CCCOc2ccccc2)sc2c1CCC(C)C2 (configuration not stated), the survival was 2% (active).
With COC(=O)c1c(NC(=O)CCCOc2ccc(C)cc2)sc2c1CCCC2 the survival was 8% (active).
For COC(=O)c1c(NC(=O)CCCOc2ccccc2C)sc2c1CCC2, the survival was 4% (active).
COc1ccc(-c2noc(-c3ccc(N4CCN(C)CC4)c([N+](=O)[O-])c3)n2)cc1 was tested, and the survival was 42% (active).
With COc1ccc(-c2noc(-c3ccc(N4CCCCC4)c([N+](=O)[O-])c3)n2)cc1 the survival was 37% (active).
